# According to paper PMC7862700, “An all-to-all approach to the identification of sequence-specific readers for epigenetic DNA modifications on cytosine”:
# What was measured:
# Assay in all cases: DAPPL (digital affinity profiling via proximity ligation, sequencing); 10 mM Tris-HCl pH 7.5, 50 mM NaCl, 1 mM DTT, 4% glycerol, room temperature, 30 min; GST-TFs on glutathione beads, 16-mer random dsDNA library, 0.1% formaldehyde crosslink after washing; high values mean tight binding
# Conditions in all cases: protein: recombinant; tags: N-terminal GST; dsDNA, one strand shown
# ETV1 = ETV1 (Homo sapiens, UniProt P50549 1-477)
# Chain of ETV1 (P50549 whole entry, the tested form may be a part): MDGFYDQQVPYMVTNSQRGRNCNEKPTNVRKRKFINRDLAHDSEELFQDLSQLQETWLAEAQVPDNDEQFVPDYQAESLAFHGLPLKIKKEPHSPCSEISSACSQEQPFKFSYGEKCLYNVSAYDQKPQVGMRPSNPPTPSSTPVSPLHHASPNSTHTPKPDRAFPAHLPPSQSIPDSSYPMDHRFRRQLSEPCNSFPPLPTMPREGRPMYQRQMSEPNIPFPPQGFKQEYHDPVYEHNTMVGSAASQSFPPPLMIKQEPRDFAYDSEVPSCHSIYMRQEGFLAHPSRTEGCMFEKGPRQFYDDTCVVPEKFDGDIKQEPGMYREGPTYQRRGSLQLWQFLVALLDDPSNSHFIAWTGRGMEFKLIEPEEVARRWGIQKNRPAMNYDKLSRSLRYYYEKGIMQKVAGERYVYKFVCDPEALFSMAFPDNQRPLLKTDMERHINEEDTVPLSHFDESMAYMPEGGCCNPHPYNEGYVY
# Method in brief: (§1)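 Human transcription factors fused to GST were expressed in yeast, captured on glutathione beads, given DNA barcodes and pooled with a GST-only negative control. Pools were incubated with 200 nmole of a 16-mer random double-stranded DNA library in Tris/NaCl/DTT/glycerol buffer at room temperature for 30 min. They were then washed, crosslinked with 0.1% formaldehyde, proximity-ligated (BsaI/T4 ligase, 1 h, 37 °C), PCR-amplified and sequenced on an Illumina NextSeq500. Binding signal is each 6-mer's read frequency for a factor divided by its frequency for the GST control.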
# ERF = biological target: T1, ERF (Homo sapiens, UniProt P50548 1-548)
# T1 sequence: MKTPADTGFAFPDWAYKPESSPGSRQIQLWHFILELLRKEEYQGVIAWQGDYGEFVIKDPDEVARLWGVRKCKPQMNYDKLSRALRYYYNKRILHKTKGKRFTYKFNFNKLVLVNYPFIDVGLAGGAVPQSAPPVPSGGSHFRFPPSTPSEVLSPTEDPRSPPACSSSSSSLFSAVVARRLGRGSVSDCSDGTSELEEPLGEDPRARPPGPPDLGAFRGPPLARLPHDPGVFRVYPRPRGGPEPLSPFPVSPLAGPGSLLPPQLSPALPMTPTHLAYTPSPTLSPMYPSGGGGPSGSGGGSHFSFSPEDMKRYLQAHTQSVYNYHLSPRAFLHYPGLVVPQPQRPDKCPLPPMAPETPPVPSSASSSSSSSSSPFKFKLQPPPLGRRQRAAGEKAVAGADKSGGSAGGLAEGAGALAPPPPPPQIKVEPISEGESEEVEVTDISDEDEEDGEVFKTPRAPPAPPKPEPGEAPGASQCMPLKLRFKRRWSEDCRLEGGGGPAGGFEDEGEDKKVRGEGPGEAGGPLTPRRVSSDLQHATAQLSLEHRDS
# Method in brief: as §1
# ETV3L = biological target: T2, ETV3L (Homo sapiens, UniProt Q6ZN32 1-361)
# T2 sequence: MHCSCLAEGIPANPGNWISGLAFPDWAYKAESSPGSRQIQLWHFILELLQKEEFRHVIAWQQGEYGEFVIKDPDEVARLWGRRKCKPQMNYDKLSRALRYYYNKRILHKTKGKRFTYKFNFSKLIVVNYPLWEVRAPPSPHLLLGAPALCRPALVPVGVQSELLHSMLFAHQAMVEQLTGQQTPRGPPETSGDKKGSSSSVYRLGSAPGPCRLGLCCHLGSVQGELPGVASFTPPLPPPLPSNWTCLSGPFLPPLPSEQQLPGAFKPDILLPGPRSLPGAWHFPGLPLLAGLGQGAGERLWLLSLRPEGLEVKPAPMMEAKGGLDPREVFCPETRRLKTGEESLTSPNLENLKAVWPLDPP
# Method in brief: as §1
# ETS2 = biological target: T3, ETS2 (Homo sapiens, UniProt P15036 1-469)
# T3 sequence: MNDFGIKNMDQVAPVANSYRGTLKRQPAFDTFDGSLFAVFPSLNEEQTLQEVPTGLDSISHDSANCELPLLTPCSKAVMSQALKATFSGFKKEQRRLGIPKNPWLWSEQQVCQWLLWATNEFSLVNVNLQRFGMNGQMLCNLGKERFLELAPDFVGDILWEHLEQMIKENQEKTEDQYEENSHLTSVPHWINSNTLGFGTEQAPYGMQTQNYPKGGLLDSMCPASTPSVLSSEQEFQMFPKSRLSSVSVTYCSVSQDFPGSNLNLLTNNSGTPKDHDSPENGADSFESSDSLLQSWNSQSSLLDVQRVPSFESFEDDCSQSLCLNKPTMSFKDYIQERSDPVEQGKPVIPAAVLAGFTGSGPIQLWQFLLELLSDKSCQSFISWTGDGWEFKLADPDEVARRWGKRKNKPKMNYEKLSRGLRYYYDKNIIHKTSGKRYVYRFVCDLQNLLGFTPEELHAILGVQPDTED
# Method in brief: as §1
# SPDEF = biological target: T4, SPDEF (Homo sapiens, UniProt O95238 1-335)
# T4 sequence: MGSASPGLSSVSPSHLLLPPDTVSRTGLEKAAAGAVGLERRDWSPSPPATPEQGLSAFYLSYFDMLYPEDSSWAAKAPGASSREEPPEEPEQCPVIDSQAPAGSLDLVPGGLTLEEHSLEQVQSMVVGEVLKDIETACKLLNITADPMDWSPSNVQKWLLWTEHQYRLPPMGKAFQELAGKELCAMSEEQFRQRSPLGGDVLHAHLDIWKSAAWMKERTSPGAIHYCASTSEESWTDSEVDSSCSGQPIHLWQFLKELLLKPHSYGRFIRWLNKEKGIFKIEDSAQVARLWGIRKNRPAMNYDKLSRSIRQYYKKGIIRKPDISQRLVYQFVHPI
# Method in brief: as §1
# ETV7 = biological target: T5, ETV7 (Homo sapiens, UniProt Q9Y603 1-341)
# T5 sequence: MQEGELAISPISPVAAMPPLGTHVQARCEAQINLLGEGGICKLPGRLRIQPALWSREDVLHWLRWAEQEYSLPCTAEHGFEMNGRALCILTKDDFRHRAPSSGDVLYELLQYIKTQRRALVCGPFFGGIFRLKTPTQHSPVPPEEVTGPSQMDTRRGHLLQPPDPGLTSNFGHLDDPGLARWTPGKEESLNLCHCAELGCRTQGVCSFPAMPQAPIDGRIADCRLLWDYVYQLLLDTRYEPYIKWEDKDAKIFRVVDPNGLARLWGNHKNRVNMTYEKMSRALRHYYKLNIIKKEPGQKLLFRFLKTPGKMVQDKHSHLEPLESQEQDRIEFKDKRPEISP
# Method in brief: as §1
# ELF5 = biological target: T6, ELF5 (Homo sapiens, UniProt Q9UKW6-2 1-255)
# T6 sequence: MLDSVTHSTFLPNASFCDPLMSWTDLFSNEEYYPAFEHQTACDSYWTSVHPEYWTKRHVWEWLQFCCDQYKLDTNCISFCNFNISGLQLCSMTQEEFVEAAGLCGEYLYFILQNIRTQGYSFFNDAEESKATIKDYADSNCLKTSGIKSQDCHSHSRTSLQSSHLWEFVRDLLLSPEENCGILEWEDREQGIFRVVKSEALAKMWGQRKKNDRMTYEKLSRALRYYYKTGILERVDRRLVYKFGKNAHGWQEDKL
# Method in brief: as §1
# ETV3 = biological target: T7, ETV3 (Homo sapiens, UniProt P41162-2 1-143)
# T7 sequence: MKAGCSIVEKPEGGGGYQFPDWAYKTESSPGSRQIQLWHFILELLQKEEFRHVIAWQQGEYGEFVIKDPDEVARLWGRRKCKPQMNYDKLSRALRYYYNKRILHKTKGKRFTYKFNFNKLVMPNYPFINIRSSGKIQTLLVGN
# Method in brief: as §1
# ETV6 = ETV6 (Homo sapiens, UniProt P41212 1-452)
# Chain of ETV6 (P41212 whole entry): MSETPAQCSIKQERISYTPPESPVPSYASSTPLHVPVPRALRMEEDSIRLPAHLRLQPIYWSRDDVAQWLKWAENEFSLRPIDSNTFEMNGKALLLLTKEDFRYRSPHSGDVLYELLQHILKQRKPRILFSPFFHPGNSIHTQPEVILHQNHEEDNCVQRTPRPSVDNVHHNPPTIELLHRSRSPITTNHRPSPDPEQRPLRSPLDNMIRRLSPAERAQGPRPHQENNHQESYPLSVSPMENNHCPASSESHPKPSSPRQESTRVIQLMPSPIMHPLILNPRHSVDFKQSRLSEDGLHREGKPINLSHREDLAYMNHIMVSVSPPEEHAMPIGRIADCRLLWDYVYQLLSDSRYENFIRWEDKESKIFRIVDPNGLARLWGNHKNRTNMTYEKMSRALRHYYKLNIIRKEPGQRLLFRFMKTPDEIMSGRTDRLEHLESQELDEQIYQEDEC
# Method in brief: as §1
sequence,measurement,setting,value
TGAACT,binding signal,ETV1,"1.24 fold enrichment (6-mer frequency, TF over GST control)"
same,binding signal,ERF,"1.31 fold enrichment (6-mer frequency, TF over GST control)"
same,binding signal,ETV3L,"1.23 fold enrichment (6-mer frequency, TF over GST control)"
same,binding signal,ETS2,"1.23 fold enrichment (6-mer frequency, TF over GST control)"
same,binding signal,SPDEF,"1.16 fold enrichment (6-mer frequency, TF over GST control)"
same,binding signal,ETV7,"1.21 fold enrichment (6-mer frequency, TF over GST control)"
same,binding signal,ELF5,"1.23 fold enrichment (6-mer frequency, TF over GST control)"
same,binding signal,ETV3,"1.24 fold enrichment (6-mer frequency, TF over GST control)"
same,binding signal,ETV6,"1.22 fold enrichment (6-mer frequency, TF over GST control)"
